Assay results reported in PubChem BioAssay (Tox21).
“And” between values parts separate entries of the source, which are not always exact repeats. Equal values may be shown once. Inconclusive results are not listed. Entries that show only a call come without a potency. Some structures have more than one record in an assay (separate samples or runs), and their calls can disagree. The source made the active and inactive calls. Unless noted, calls follow the shape of the dose curve; as a rule, active = well fitted curve in the direction sought with a large enough effect in the repeat runs; inconclusive = weak or mixed curves; inactive = no such curve, though single readings can be large; an effect the other way counts as inactive or inconclusive.

Tests used:
[1] = qHTS assay to identify small molecule agonists of the peroxisome proliferator-activated receptor delta (PPARd) signaling pathway - cell viability counter screen (AID 743211); also: nearly all actives have a fitted effect of over 55% in size
Procedure, shortened: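 Counter screen for cytotoxicity run in parallel with the PPARd reporter screen. Beta-lactamase reporter HEK293H cells exposed to compounds 17 h; ATP-based CellTiter-Glo luminescence quantified viability.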

[2] = target: Peroxisome proliferator-activated receptor delta (Homo sapiens) (UniProt Q03181); assay: qHTS assay to identify small molecule agonists of the peroxisome proliferator-activated receptor delta (PPARd) signaling pathway (AID 743212; calls by dose curve)
Peroxisome proliferator-activated receptor delta (Homo sapiens), sequence (Q03181 whole entry, looked up): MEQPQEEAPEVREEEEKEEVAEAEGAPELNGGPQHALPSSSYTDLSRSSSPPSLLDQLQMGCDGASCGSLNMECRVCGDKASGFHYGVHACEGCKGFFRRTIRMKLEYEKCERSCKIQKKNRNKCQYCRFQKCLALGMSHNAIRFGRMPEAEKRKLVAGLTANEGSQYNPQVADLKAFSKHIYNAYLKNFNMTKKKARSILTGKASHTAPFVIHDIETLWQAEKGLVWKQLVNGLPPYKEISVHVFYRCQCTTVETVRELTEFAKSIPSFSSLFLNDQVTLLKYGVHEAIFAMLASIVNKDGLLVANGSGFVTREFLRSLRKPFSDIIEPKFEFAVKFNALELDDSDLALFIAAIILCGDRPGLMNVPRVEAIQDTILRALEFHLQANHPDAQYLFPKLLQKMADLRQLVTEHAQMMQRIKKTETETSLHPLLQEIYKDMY
Procedure, shortened: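 GeneBLAzer UAS-bla HEK293H cells carrying a PPARδ construct were exposed to compounds at 37 °C. Beta-lactamase activity was read by FRET fluorescence after 2 h at room temperature with LiveBLAzer B/G substrate.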

[3] = target: Peroxisome proliferator-activated receptor delta (Homo sapiens) (UniProt Q03181); assay: qHTS assay to identify small molecule antagonists of the peroxisome proliferator-activated receptor delta (PPARd) signaling pathway (AID 743215; active = well fitted inhibition curve with a large enough effect in the signal ratio in the repeat runs, not every such curve was filed as active; the % refers to the signal ratio;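 also: cells stimulated with agonist L165041 at 300 nM final during compound exposure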; also: potency is read from the fitted curve at half-maximal effect)
Procedure, shortened: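 With L165041 present at 300 nM final, compounds were incubated 17 h at 37 C on PPARd UAS-bla HEK293H cells. A FRET-based beta-lactamase substrate was then applied for 2 h at room temperature and fluorescence intensity recorded.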

[4] = target: Bile acid receptor (Homo sapiens) (UniProt Q96RI1); assay: qHTS assay to identify small molecule antagonists of the farnesoid-X-receptor (FXR) signaling pathway (AID 743217; active = well fitted inhibition curve with a large enough effect in the signal ratio in the repeat runs, not every such curve was filed as active; the % refers to the signal ratio)
Bile acid receptor (Homo sapiens), sequence (Q96RI1 whole entry, looked up): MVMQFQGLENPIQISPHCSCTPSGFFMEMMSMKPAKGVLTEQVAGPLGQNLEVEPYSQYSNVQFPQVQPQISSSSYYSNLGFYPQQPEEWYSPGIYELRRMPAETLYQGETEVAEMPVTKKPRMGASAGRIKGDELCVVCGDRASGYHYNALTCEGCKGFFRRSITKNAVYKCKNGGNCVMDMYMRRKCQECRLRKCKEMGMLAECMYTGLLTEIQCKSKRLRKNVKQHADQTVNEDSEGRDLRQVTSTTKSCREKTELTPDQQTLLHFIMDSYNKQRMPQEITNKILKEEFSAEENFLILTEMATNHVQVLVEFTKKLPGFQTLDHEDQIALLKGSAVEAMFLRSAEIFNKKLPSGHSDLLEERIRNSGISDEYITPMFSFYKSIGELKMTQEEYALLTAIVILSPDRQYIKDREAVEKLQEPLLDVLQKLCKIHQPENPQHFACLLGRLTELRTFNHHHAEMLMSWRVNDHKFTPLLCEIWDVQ
Procedure, shortened: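 In this cell-based antagonist screen, inhibition of CDCA-driven (50 uM final) UAS-beta-lactamase expression in HEK 293T cells was measured by FRET fluorescence following 16 h compound exposure at 37 °C.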

[5] = target: Bile acid receptor (Homo sapiens) (UniProt Q96RI1); assay: qHTS assay to identify small molecule agonists of the farnesoid-X-receptor (FXR) signaling pathway (AID 743220; active = well fitted activation curve with a large enough effect in the signal ratio in the repeat runs, not every such curve was filed as active; the % refers to the signal ratio)
Procedure, shortened: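 Beta-lactamase reporter under UAS control in GeneBLAzer FXR HEK 293T cells (5000/well) measured with LiveBLAzer FRET substrate after 2 h at room temperature. Compound exposure lasted 16 h at 37C.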

[6] = qHTS assay to identify small molecule antagonists of the farnesoid-X-receptor (FXR) signaling pathway - cell viability counter screen (AID 743221; active = well fitted cell-killing curve with a large enough effect in the repeat runs, not every such curve was filed as active; also: nearly all actives have a fitted effect of over 50% in size; also: potency is read from the fitted curve at half-maximal effect)
Procedure, shortened: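 Multiplexed counter screen: viability of FXR-bla HEK 293T cells under agonist stimulation by chenodeoxycholic acid (50 uM, final) and test compound for 16 h at 37 C, measured by CellTiter-Glo luminescence in the reporter wells.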

[7] = target: Vitamin D3 receptor (Homo sapiens) (UniProt P11473); assay: qHTS assay to identify small molecule agonists of the vitamin D receptor (VDR) signaling pathway (AID 743222; calls by dose curve)
Vitamin D3 receptor (Homo sapiens), sequence (P11473 whole entry, looked up): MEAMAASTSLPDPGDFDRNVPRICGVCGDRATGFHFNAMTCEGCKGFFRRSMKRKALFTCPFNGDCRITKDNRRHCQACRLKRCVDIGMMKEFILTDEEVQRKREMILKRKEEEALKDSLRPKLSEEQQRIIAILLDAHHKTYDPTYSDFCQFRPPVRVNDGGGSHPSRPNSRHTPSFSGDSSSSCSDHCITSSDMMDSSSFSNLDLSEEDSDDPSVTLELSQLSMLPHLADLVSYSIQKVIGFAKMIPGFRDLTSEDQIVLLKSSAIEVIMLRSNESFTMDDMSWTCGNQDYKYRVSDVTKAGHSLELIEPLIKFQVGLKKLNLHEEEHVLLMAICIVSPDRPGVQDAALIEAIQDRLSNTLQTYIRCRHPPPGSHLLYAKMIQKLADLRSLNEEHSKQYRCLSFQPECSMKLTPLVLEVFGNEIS
Procedure, shortened: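 VDR-bla cells were seeded, left 4 h, treated with compounds in DMSO for 16 h, incubated 2 h at RT with B/G FRET substrate, and read for fluorescence.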

[8] = target: Vitamin D3 receptor (Homo sapiens) (UniProt P11473); assay: qHTS assay to identify small molecule antagonists of the vitamin D receptor (VDR) signaling pathway (AID 743223; active = well fitted inhibition curve with a large enough effect in the signal ratio in the repeat runs, not every such curve was filed as active; the % refers to the signal ratio)
Procedure, shortened: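 Cells carrying a VDR-driven beta-lactamase reporter (VDR-bla) were co-treated with compound and 3 nM final 1alpha,25-dihydroxyvitamin D3 for 16 h at 37C; reporter activity was measured as FRET substrate fluorescence after 2 h at room temperature.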

[9] = qHTS assay to identify small molecule agonists of the farnesoid-X-receptor (FXR) signaling pathway - cell viability counter screen (AID 743218); also: nearly all actives have a fitted effect of over 45% in size; also: potency is read from the fitted curve at half-maximal effect
Procedure, shortened: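 After 16 h at 37 C with test compounds, FXR-bla HEK 293T cells were given LiveBLAzer B/G substrate for 2 h at RT and then CellTiter-Glo; luminescence was taken after 30 min.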

[10] = qHTS assay to identify small molecule antagonists of the peroxisome proliferator-activated receptor delta (PPARd) signaling pathway - cell viability counter screen (AID 743213); also: nearly all actives have a fitted effect of over 50% in size
Procedure, shortened: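 CellTiter-Glo was added to PPARd-bla HEK293H wells following 17 h compound treatment in the presence of 300 nM L165041. Luminescence was recorded after 30 min at room temperature.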

Structure (SMILES)	outcome [1]	outcome [2]	Potency [3]	outcome [4]	outcome [5]	Potency [6]	outcome [7]	outcome [8]	Potency [9]	outcome [10]
CN(C)CCCN	inactive	inactive	inactive	inactive	inactive	inactive	inactive	inactive		
ON=C1CCCCC1	inactive	inactive	inactive and 43.6 µM (active)			inactive	inactive	inactive	inactive	
CCCCCC/C(C=O)=C\c1ccccc1	inactive	inactive	inactive	inactive	inactive	inactive	inactive	inactive	inactive	
COS(C)(=O)=O	inactive	inactive	inactive			inactive	inactive	inactive		inactive
COc1ccc(Nc2ccccc2)c(C)c1	inactive	inactive	inactive			inactive			inactive	
Cc1cccc(O)c1	inactive	inactive	inactive			inactive				inactive
CCCCCCCCCCCCc1ccccc1	inactive	inactive	inactive	inactive	inactive	inactive	inactive	inactive	inactive	
CC(=O)CC(=O)Nc1ccccc1	inactive	inactive	inactive	inactive	inactive	inactive	inactive	inactive	inactive	
Nc1ccccc1[N+](=O)[O-]	inactive	inactive	inactive	inactive	inactive	inactive			inactive	
CCCCCCOCCO	inactive	inactive	inactive			inactive	inactive	inactive		inactive
O=c1[nH]c(=O)n([C@H]2CCCO2)cc1F	inactive	inactive	inactive			inactive			inactive	
O=C1CCC(N2C(=O)c3ccccc3C2=O)C(=O)N1 (stereo not given)	inactive	inactive	inactive			inactive			inactive	
O=C=NCCCCCCN=C=O	inactive	inactive	inactive	inactive	inactive	inactive	inactive	inactive	inactive	
FC(F)(F)c1ccc(Cl)c(Cl)c1	inactive	inactive	inactive			inactive	inactive			inactive
OCc1cccnc1	inactive	inactive		inactive	inactive	inactive			inactive	inactive
C=CCNC(N)=S	inactive	inactive	inactive			inactive	inactive	inactive		inactive
c1ccc(OCCOc2ccccc2)cc1	inactive	inactive	inactive			inactive	inactive	inactive	inactive	
c1ccc2scnc2c1	inactive	inactive				inactive	inactive	inactive		inactive
O=C(O)c1cc(O)c(O)c(O)c1	inactive	inactive	inactive			inactive	inactive	inactive	inactive	
CC(C)(C)[C@@H](O)[C@@H](Cc1ccc(Cl)cc1)n1cncn1	inactive	inactive	inactive	inactive	inactive	inactive	inactive	inactive		
CCCCCCCCC/C=C/CC1CC(=O)OC1=O (stereo not given)	inactive	inactive		inactive	inactive	inactive	inactive	inactive		inactive
CCc1cccc(C)c1N	inactive	inactive	inactive			inactive	inactive	inactive	inactive	

Structure (SMILES)	outcome [1]	outcome [2]	Potency [3]	outcome [4]	outcome [5]	Potency [6]	outcome [7]	outcome [8]	Potency [9]	outcome [10]
Cc1ccc(N(C)C)cc1	inactive	inactive	inactive			inactive	inactive	inactive		inactive
CCCCCOC(C)=O	inactive	inactive	inactive	inactive	inactive	inactive	inactive	inactive	inactive	
CCCCC(CC)COC(=O)CCCCC(=O)OCC(CC)CCCC (stereo not given)	inactive	inactive	inactive	inactive	inactive	inactive	inactive	inactive		
O=c1[nH]c(=O)n([C@H]2C[C@H](O)[C@@H](CO)O2)cc1Br	inactive	inactive		inactive	inactive	inactive	inactive	inactive	inactive	inactive
CCOC(=O)NNc1nncc2ccccc12	inactive	inactive	inactive	inactive	inactive	inactive	inactive	inactive		
CCc1ccc(CCOc2ccc(CC3SC(=O)NC3=O)cc2)nc1 (stereo not given)	inactive					inactive				inactive
OCCOCCN1CCN(C2=Nc3ccccc3Sc3ccccc32)CC1	inactive			inactive	inactive	inactive	inactive	inactive	inactive	
CC1=C(C)S(=O)(=O)CCS1(=O)=O	inactive	inactive	inactive			inactive	inactive	inactive		
CC1=CC(=O)NS(=O)(=O)O1	inactive			inactive	inactive	inactive	inactive	inactive		inactive
Cc1cccnc1	inactive					inactive	inactive	inactive	inactive	inactive
CC(=O)Nc1cccc(O)c1	inactive					inactive			inactive	
C=C(C)C(=O)Nc1ccc(Cl)c(Cl)c1	inactive					inactive	inactive	inactive	inactive	
C=CCOC(=O)c1ccccc1C(=O)OCC=C	inactive			inactive	inactive	inactive				inactive
Fc1ccc(Br)cc1	inactive					inactive	inactive	inactive		
CCCCCCCCCCCCCCO	inactive					inactive	inactive	inactive	inactive	inactive
CC[C@H](C)C(=O)O[C@H]1C[C@@H](C)C=C2C=C[C@H](C)[C@H](CC[C@@H]3C[C@@H](O)CC(=O)O3)[C@H]21		inactive	inactive	inactive	inactive	62.5 µM (active) and inactive	inactive		62.5 µM (active) and inactive	inactive
CC1CCC2CC1C2(C)C (stereo not given)	inactive			inactive	inactive	inactive				inactive
COc1ccc2cc([C@H](C)C(=O)O)ccc2c1	inactive					inactive	inactive	inactive		inactive
CN(C)CCC(c1ccccc1)c1ccccn1 (stereo not given)	inactive	inactive				inactive	inactive	inactive		
O=[N+]([O-])c1ccc(/C=C/c2ccc([N+](=O)[O-])cc2S(=O)(=O)O)c(S(=O)(=O)O)c1	inactive					inactive	inactive	inactive		
CCCCOC(=O)COc1ccc(Cl)cc1Cl	inactive			inactive	inactive	inactive	inactive	inactive	inactive	inactive
O=P(OC(CCl)CCl)(OC(CCl)CCl)OC(CCl)CCl	inactive	inactive	inactive			inactive	inactive	inactive		

Structure (SMILES)	outcome [1]	outcome [2]	Potency [3]	outcome [4]	outcome [5]	Potency [6]	outcome [7]	outcome [8]	Potency [9]	outcome [10]
CC1=CCC2CC1C2(C)C (stereo not given)	inactive	inactive				inactive	inactive			
CN(C)CCC(c1ccc(Cl)cc1)c1ccccn1 (stereo not given)						inactive			inactive	inactive
CC(C)c1ccc(S(=O)(=O)O)cc1	inactive					inactive				inactive
O=S1(=O)CC=CC1	inactive	inactive	inactive			inactive	inactive	inactive	inactive	
CC(=O)CC(=O)Nc1ccccc1C	inactive					inactive	inactive	inactive		inactive
Cc1occc(=O)c1O	inactive					inactive	inactive	inactive		
CCN(CC)c1ccc(C(=O)c2ccccc2C(=O)O)c(O)c1	inactive					inactive	inactive		inactive	inactive
CCCCCC(N)=O	inactive	inactive	inactive			inactive	inactive	inactive		
CC(C)CC(=O)CC(C)C	inactive					inactive	inactive	inactive		
CCCSc1ccc2nc(NC(=O)OC)[nH]c2c1	inactive						inactive		inactive	inactive
C=C(C)C(=O)OCCOCCOCCOC(=O)C(=C)C	inactive					inactive	inactive	inactive	inactive	inactive
NNc1nncc2ccccc12	inactive					inactive	inactive	inactive	inactive	inactive
CCCCCCCCCCCCOCCO	inactive					inactive			inactive	
COCCCOc1ccnc(CS(=O)c2nc3ccccc3[nH]2)c1C (stereo not given)	inactive					inactive			inactive	inactive
CCCCC(CC)COC(=O)CS (stereo not given)	inactive					inactive	inactive	inactive	inactive	inactive
c1c[nH]cn1	inactive	inactive	inactive			inactive	inactive	inactive	inactive	
CCC(O)OC(O)CC (stereo not given)	inactive					inactive	inactive	inactive	inactive	inactive
Oc1cccc2ccccc12	inactive			inactive	inactive	inactive	inactive	inactive		
CCC(O)OCCCOC (stereo not given)	inactive	inactive	inactive			inactive	inactive	inactive		
OCCOCCOCCO	inactive					inactive	inactive	inactive		inactive
O=C(O)c1ccc2c(c1)C(=O)OC2=O	inactive			inactive	inactive	inactive	inactive	inactive		inactive
Cc1cnc(C(=O)NCCc2ccc(S(=O)(=O)NC(=O)NC3CCCCC3)cc2)cn1	inactive	inactive				inactive			inactive	
